Experimental data as given in PubChem BioAssay AID1379 (National Center for Advancing Translational Sciences (NCATS), 2008).
In all, about 200,000 compounds went through this assay and about 560 (0.28%) were called active. The entries come from a sample that favours actives as a whole. A number with no mark means an inactive call. Calls come from the whole dose curve; as a rule, active = well fitted inhibition curve with a large enough effect; inconclusive = small, poorly fitted or top-dose-only effect; inactive = flat fitted curve, though single readings scatter.

These compounds were tested against Luciferin 4-monooxygenase (Photuris pensylvanica) (UniProt Q27757) (assay: Counterscreen for Luciferase (Kinase-Glo TM) Inhibition). Settings: ATP luminescence, 8 min; series mostly up to 38.3 µM; activity change, negative = inhibition: at the top concentration.
Experimental: NCGC Assay Overview: NIH Molecular Libraries Screening Centers Network [MLSCN] NIH Chemical Genomics Center [NCGC] MLSCN Grant: None Luciferase (Kinase-Glo, Promega Corporation) was assayed for its ability to generate light using ATP and luciferin as substrates. The ATP concentration in the assay (10 uM) was within the linear range of enzyme activity for the assay conditions used.
NCGC Assay Protocol Summary: Four uL of substrate mix (final concentration, 50 mM imidazole pH 7.2, 50 mM KCl, 7 mM MgCl2, 10 uM ATP, 0.01% Tween 20, 0.05% BSA) was dispensed into white 1536 well plates. Twenty-three nL of compound was delivered by a pin tool and 2 uL of luciferase detection mix (Kinase-Glo, Promega)) was added. Following 8-minute incubation at ambient temperature, luminescence was measured by a ViewLux (Perkin Elmer) at 5 seconds exposure/plate.
% is set by controls: 0 for no effect and ±100 for the full control effect; potency is the fitted concentration of half-maximal effect.
Note: nearly all actives have a fitted effect of over 60% in size.

Row | Structure (SMILES) | activity change, negative = inhibition | Potency
1 | CCC1C/C(=C/c2cccs2)C(=O)/C(=C/c2cccs2)C1 (stereo unspecified) | 1.29% | –
2 | CC(C)(C)OC(=O)NCCCC1=CC2=CC(=O)C(C)(OC(=O)c3ccco3)C(=O)C2=CO1 (stereo unspecified) | -0.651% | –
3 | c1csc(-c2nc(-c3ccncc3)no2)c1 | -13.5% | –
4 | Cc1occc1C(=O)Nc1cccc(Cn2cccn2)c1 | -12.9% | –
5 | Cc1csc(-c2coc3cc(O[C@@H]4O[C@H](CO)[C@@H](O)[C@@H](O)[C@H]4O)ccc3c2=O)n1 | – | 3.55 µM (active)
6 | COc1ccc2c(c1)O[C@@H](c1ccc3c(c1)OCO3)[C@H](OC(=O)NCc1ccco1)C2=O | 2.74% | –
7 | Cc1occc1C(=O)Nc1nnc(C2CCCCC2)s1 | -4.54% | –
8 | O=C(O)C[C@@H]1NC(=O)[C@H](Cc2ccccc2)NC1=O | -1.56% | –
9 | COc1ccc(-c2nc3c(c4c2C[C@H](c2ccccc2)OC4)CN(S(=O)(=O)c2c(C)noc2C)CC3)c(C)c1 | -5.25% [at 7.66 µM] | –
10 | COc1cc(/C=C/CO)cc(OC)c1O[C@@H]1O[C@H](CO)[C@@H](O)[C@H](O)[C@H]1O | 1.26% | –
11 | C=C/C1=C/Cc2ccccc2[C@H](C[N+](=O)[O-])C(C(=O)OC)(C(=O)OC)C1 | -0.469% | –
12 | C/C=C(\C)C(=O)O[C@H]1CC(C)=C2C(=O)C=C(C)C2[C@@H]2OC(=O)[C@@](C)(OC(=O)C=C(C)C)C21 (stereo partly specified) | -12.3% | –
13 | Cc1cn(C2OC[C@@H](O)[C@@H]2CO)c(=O)[nH]c1=O (stereo partly specified) | 1.72% | –
14 | CC1=C2[C@@H](O)[C@H]([C@@H](C)C(=O)NCCC(C)C)CC[C@@]2(C)C=CC1=O | -3.8% | –
15 | COc1nc(-c2ccc(Cl)cc2)ccc1-c1noc(-c2cccs2)n1 | 0.069% | –
16 | C=C(C(C)=O)C(O)c1cccs1 (stereo unspecified) | 2.74% | –
17 | Cc1ccc(-c2cn3cc(C)ccc3n2)cc1 | – | 11.2 µM (active)
18 | COc1ccc2nc(Nc3nc(-c4cc5ccccc5oc4=O)cs3)sc2c1 | -3.49% | –
19 | Cc1nonc1C(=O)N/N=C/c1ccc(O)cc1 | – | 5.01 µM (active)
20 | C[C@H]1Cc2c(-c3ccccc3)nc3c(c2CO1)CN(S(=O)(=O)c1ccc(Cl)c2nonc12)CC3 | -6.5% [at 7.66 µM] | –
21 | COC(=O)CCCC1=CC2=CC(=O)C(C)(OC(=O)c3cccs3)C(=O)C2=CN1c1ccc(CO)cc1 (stereo unspecified) | -0.663% [at 7.66 µM] | –
22 | CCOC(=O)C1=C(C(=O)OCC)C(C(=O)OCC)N(S(=O)(=O)C(F)(F)F)c2ccccc21 (stereo unspecified) | 4.1% [at 39.9 µM] | –
23 | CCOC(=O)C1=NO[C@@]2(C=C(Br)C(=O)[C@H]3O[C@H]32)C1 | inactive | –

Row | Structure (SMILES) | activity change, negative = inhibition | Potency
24 | COc1ccc(-c2nc3c(c4c2C[C@H](c2ccccc2)OC4)CN(C(=O)c2ccco2)CC3)c(C)c1 | -7.1% [at 7.66 µM] | –
25 | c1ccc(-c2noc(-c3cccs3)n2)nc1 | – | 12.6 µM (active)
26 | COC(=O)CCCC1=CC2=CC(=O)C(C)(OC(=O)c3cccs3)C(=O)C2=CN1CC(C)C (stereo unspecified) | -3.18% [at 7.66 µM] | –
27 | O=C(O)CCC(=O)O | 0.673% [at 39.9 µM] | –
28 | COc1cc(OC)c2c(c1)OC(=O)CC2c1cc(OC)c(OC)c(OC)c1 (stereo unspecified) | -1.07% [at 39.9 µM] | –
29 | O=C1/C(=C/c2cccs2)CCc2ccccc21 | – | 11.2 µM (active)
30 | CCN1C(=O)N[C@@H](c2ccccc2)C(C(=O)OC)=C1C | -0.704% [at 7.66 µM] | –
31 | COc1cccc([C@@H]2Oc3ccc(Br)cc3C(=O)[C@H]2OC(=O)NCc2ccc3c(c2)OCO3)c1 | inactive | –
32 | Cc1ccc(NC(=O)O[C@@H]2C(=O)c3cc(Br)ccc3O[C@H]2c2ccc3c(c2)OCO3)cc1Br | 0.235% | –
33 | Cn1cccc1-c1nc2ccccc2n1C | 0.232% | –
34 | CC(=NCc1ccco1)c1c(C(F)(F)F)[nH]n(-c2nc3ccccc3s2)c1=O | – | 8.91 µM (active)
35 | COCOc1cc(OC)ccc1C(=O)/C=C/c1ccc([N+](=O)[O-])cc1 | inactive | –
36 | CN1c2ccccc2-c2nc3ccccc3n2C1c1ccco1 (stereo unspecified) | -3.67% | –
37 | Cc1ccnc(NC(=O)c2ccoc2C)c1 | – | 6.31 µM (active)
38 | COc1cccc(/C=N\NC(=O)C2=NNC(=O)C2C)c1O (stereo unspecified) | – | 12.6 µM (active)
39 | CC(C)(C)OC(=O)NCCCCC1=CC2=CC(=O)C(C)(OC(=O)c3cccs3)C(=O)C2=CO1 (stereo unspecified) | -0.695% | –
40 | C=C(C)C(=O)c1ccc(F)cc1 | -1.32% | –
41 | CC/C=C\C/C=C\C/C=C\C/C=C\C/C=C\C/C=C\CCC(=O)NC(C)C(=O)O (stereo unspecified) | 1.38% | –
42 | CC1(C)O[C@@H]2C[C@@H]3[C@H]4C[C@@H](F)C5=CC(=O)C=C[C@]5(C)[C@@]4(F)[C@@H](O)C[C@]3(C)[C@]2(C(=O)CO)O1 | 2.2% [at 39.9 µM] | –
43 | C[C@@]12CCC(=O)C=C1CC[C@H]1C2[C@@H](O)C[C@]2(C)[C@@H]1CC[C@@]2(O)C(=O)COC(=O)C1CCCC1 (stereo partly specified) | -5.73% [at 7.66 µM] | –
44 | CCCCC/C=C\C/C=C\CCCCCCCCCC(N)=O | -0.518% | –
45 | C=CC1=C2C=C(C3CC3)N(CC(C)C)C=C2C(=O)C(C)(OC(=O)c2ccco2)C1=O (stereo unspecified) | -1.36% [at 7.66 µM] | –
46 | COc1ccc(Cc2nc(-c3ccccn3)no2)cc1OC | 1.94% | –

Row | Structure (SMILES) | activity change, negative = inhibition | Potency
47 | COc1cc(NC(=O)c2cc([N+](=O)[O-])ccc2Br)ccc1NC(=O)c1ccco1 | 1.81% | –
48 | COc1cc(SC)ccc1C(=O)Nc1nc(C)cs1 | – | 11.2 µM (active)
49 | C#CCCOC(=O)N1C2=NC(C(=O)OC)=C(C(=O)OC)[C@@H]3N(C)c4ccc(OC)cc4[C@]23C[C@H]1C(=O)OC | -8.5% [at 7.66 µM] | –
50 | Cc1ccccc1-c1ccc(C(=O)O)s1 | 3.14% [at 39.9 µM] | –
51 | C[C@H]1Cc2c(-c3ccccc3)nc3c(c2CO1)CN(C(=O)C1CC1)CC3 | -7.42% [at 7.66 µM] | –
52 | C/C(Nc1ccc2oc(=O)ccc2c1)=C1/C(=O)CC2[C@@H]1C2(C)C (stereo partly specified) | -0.876% | –
53 | COC(=O)C1=C(C(=O)OC)[C@@H]2N(C)c3ccccc3[C@@]23C[C@@H](C(=O)OC)N(C(C)=O)C3=N1 | 0.685% [at 7.66 µM] | –
54 | CC[C@@]12C=C(/C=C/c3ccccc3)[C@](CC)(C1)[C@H](c1ccccc1)CC2=O | 0.444% | –
55 | CC/C=C\C/C=C\C/C=C\C/C=C\C/C=C\C/C=C\CCC(=O)NCCc1ccc(O)c(O)c1 | 0.167% | –
56 | COc1ccc(OC)c(N=Cc2c(O)[nH]c3ccccc23)c1 | -1.78% | –
57 | COc1ccc(/C=C2\CCc3ccccc3C2=O)c(OC)c1OC | 0.525% | –
58 | COc1ccc(/C=C2\NC(=O)[C@@H]3Cc4ccccc4CN3C2=O)cc1 | -1.84% | –
59 | C=CC1=C2C=C(C3CC3)N(C(CO)CO)C=C2C(=O)C(C)(OC(=O)c2ccco2)C1=O (stereo unspecified) | -0.389% [at 7.66 µM] | –
60 | O=C1OCCN1C(=O)[C@H]1[C@H](c2ccc(F)cc2)C(c2ccccc2)=NN1c1ccc(Br)cc1 | 2.64% [at 39.9 µM] | –
61 | COC(=O)C1=C(C(=O)OC)[C@@H]2Nc3ccccc3[C@@]23C[C@@H](C(=O)OC)N(S(=O)(=O)c2ccc([N+](=O)[O-])cc2)C3=N1 | -3.38% [at 7.66 µM] | –
62 | COC(=O)CCCC1=CC2=C(c3ccccc3)C(=O)C(C)(OC(=O)C3CCCC3)C(=O)C2=CN1c1ccc(OC)cc1 (stereo unspecified) | -10.4% [at 7.66 µM] | –
63 | COc1ccc(C(=O)Nc2ccc3c(c2)OCO3)cc1OC | – | 12.6 µM (active)
64 | CC(=O)[C@H](C(c1ccccc1)N1CCOCC1)N1CCOCC1 (stereo partly specified) | -6.68% [at 7.66 µM] | –
65 | COc1ccc(CCn2c(-c3ccco3)nc3nc4ccccc4nc32)cc1OC | -1.99% | –
66 | COC(=O)CC1c2ccccc2C(Cc2ccc(OC)cc2)=C(C)N1C(=O)OC (stereo unspecified) | -5.96% [at 7.66 µM] | –
67 | CCCCC1=CC2=CC(=O)C(C)(OC(=O)CC)C(=O)C2=CN1CCCOC(C)C (stereo unspecified) | -3.21% [at 7.66 µM] | –
68 | Cc1ccc(-c2cn3cc([N+](=O)[O-])ccc3n2)cc1 | -24.6% | –
69 | C=CCC1CCC(=O)N2CCCC12 (stereo unspecified) | 1.99% [at 39.9 µM] | –

Row | Structure (SMILES) | activity change, negative = inhibition | Potency
70 | Cc1cc(C(=O)Cn2cnc3cc([N+](=O)[O-])ccc3c2=O)c(C)n1CC1CCCO1 (stereo unspecified) | 0.204% | –
71 | COc1ccc(N=Cc2c(O)[nH]c3ccccc23)cc1OC | -4.22% | –
72 | COC(=O)C1=C(C(=O)OC)[C@@H]2N(C)c3ccccc3[C@@]23C[C@@H](C(=O)OC)N(C(=O)c2ccco2)C3=N1 | -2.48% [at 7.66 µM] | –
73 | COc1ccc(C(=O)NC(=S)Nc2ccc(N3CCCC3)cc2)cc1OC | -0.802% | –
74 | O=C1C=C(c2ccccc2)CCC1 | -0.266% | –
75 | Nc1ncc(-c2cc3ccccc3oc2=O)s1 | – | 11.2 µM (active)
76 | NNc1nnc(NN)c2ccccc12 | -1.53% [at 39.9 µM] | –
77 | COc1ccc(-c2cn3ccsc3n2)cc1 | -24.5% | –
78 | Cc1cccc(N=C2NN=C(c3c[nH]c4ccccc34)CS2)c1 | 0.767% | –
79 | CCOC(=O)C(C)Sc1nc2ccccc2c(=O)n1CC1CCCCC1 (stereo unspecified) | -1.71% | –
80 | CC(=O)CC(c1ccccc1)C1C(=O)Oc2ccccc2C1=O (stereo unspecified) | 3.02% [at 39.9 µM] | –
81 | COC(=O)C/C=C/[C@@H](C)[C@H](NC(=O)OCC(Cl)(Cl)Cl)c1ccccc1 | -1.07% | –
82 | C=C(C(C)=O)C(O)c1ccc([N+](=O)[O-])cc1 (stereo unspecified) | 2.25% | –
83 | O=C(NCc1ccco1)O[C@@H]1C(=O)c2cc(Br)ccc2O[C@H]1c1ccc2c(c1)OCO2 | -0.751% | –
84 | CCCCC/C=C\C/C=C\C/C=C\CCCCCCC(N)=O | 1.55% | –
85 | COc1ccc(-c2nc3c(c4c2C[C@H](c2ccccc2)OC4)CN(C(=O)c2cccnc2)CC3)c(C)c1 | -3.92% [at 7.66 µM] | –
86 | COc1ccc2c(c1)O[C@@H](c1ccc3c(c1)OCO3)[C@H](OC(=O)NCCc1ccc(OC)c(OC)c1)C2=O | inactive | –
87 | COc1cccc(CC(=O)N2CCc3nc(COc4ccccc4)c4c(c3C2)CO[C@@H](C)C4)c1 | -3.82% [at 7.66 µM] | –
88 | CCCCC/C=C\CC1OC1CCCCCCCC(=O)O (stereo unspecified) | 0.471% | –
89 | COC(=O)C1=C(C(=O)OC)[C@@H]2N(C)c3ccccc3[C@@]23C[C@@H](C(=O)OC)N(S(=O)(=O)c2cccs2)C3=N1 | -6.85% [at 7.66 µM] | –
90 | COC(=O)CCCC1=CC2=CC(=O)C(C)(OC(=O)c3cccs3)C(=O)C2=CN1CC1CC1 (stereo unspecified) | -3.89% [at 7.66 µM] | –
91 | O=C(Cc1cccs1)Nc1nnc(C2CC2)s1 | -2.54% | –
